Compound activity: PubChem, National Center for Advancing Translational Sciences (NCATS)
Pf growth 48h: Primary qHTS for delayed death inhibitors of the malarial parasite plastid, 48 hour incubation. P. falciparum luciferase growth in erythrocytes, 48 h. Potency, µM (series often up to 28.7 µM), inactives show at the top dose activity change, negative = inhibition, usual class: inhibitors. hit rate 5.9% among 310,000. AID 504832, 2011; note: potency is the fitted concentration of half-maximal effect; % is set by controls: 0 for no effect and ±100 for the full control effect
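Compounds are pin-transferred into medium, infected erythrocytes (2% hematocrit, 0.1% parasitemia final) are added, and plates sit one parasite generation at 37 C in 5% CO2. Detection reagent is then added and luminescence measured.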
Shiga toxin inh: A qHTS for Small Molecule Inhibitors of Shiga Toxin; Vero cells, Shiga toxin protein synthesis inhibition reporter; inhibition, % at 38.7 µM; hit rate 9.2% among 290,000; AID 2315, 2010; in the data active = inhibition mostly above about 28%, no sharp cut-off; inactive = mostly below about 43%; note: 0% is about no effect
Giardia FBPA inh: qHTS Assay for Inhibitors of Fructose-1,6-bisphosphate Aldolase from Giardia Lamblia; A8B2U2; purified Giardia FBPA; Potency, µM (titrated, usually from 59.6 µM), inactives show at the top dose activity, negative = inhibition, usual class: inhibitors; hit rate 0.71% among 290,000; note: potency is the fitted concentration of half-maximal effect; % is set by controls: 0 for no effect and ±100 for the full control effect; nearly all actives have a fitted effect of over 55% in size
Target sequence (A8B2U2 whole entry, looked up): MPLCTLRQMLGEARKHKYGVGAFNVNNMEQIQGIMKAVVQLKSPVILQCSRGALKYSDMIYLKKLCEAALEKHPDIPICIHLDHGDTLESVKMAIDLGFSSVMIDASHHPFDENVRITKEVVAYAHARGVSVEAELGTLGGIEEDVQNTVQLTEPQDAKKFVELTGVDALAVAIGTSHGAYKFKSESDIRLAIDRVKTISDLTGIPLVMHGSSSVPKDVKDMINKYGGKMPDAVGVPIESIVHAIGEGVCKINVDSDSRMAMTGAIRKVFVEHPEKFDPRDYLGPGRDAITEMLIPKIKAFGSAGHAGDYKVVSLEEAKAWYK
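40 nM FBPA preincubated 10 min at RT with compound (up to 57.5 uM final), then substrate plus GAPDH/TPI/NAD/arsenate coupling and diaphorase/resazurin added. Fluorescence read after 20 min at RT, 525/598 nm.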
NS1 inh: qHTS Assay for Inhibitors of Influenza NS1 Protein Function | Potency, µM (doses to about 46.1 µM), for inactives: at the top dose activity, positive = more growth | hit rate 0.4% among 270,000 | AID 2326, 2010; calls by dose curve; note: potency is the fitted concentration of half-maximal effect; actives are rising curves; nearly all actives have a fitted effect of over 50% in size
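Read-out: OD600 growth recovery of NS1-expressing budding yeast. Cells grown overnight at 30C in -URA glucose medium, washed, resuspended and diluted 1:100 in 2% galactose assay medium, pH 6.0. Same strain lacking NS1 served as positive control.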
CHX counter: Cycloheximide Counterscreen for Small Molecule Inhibitors of Shiga Toxin; AID 2314, 2010; hit rate 12% among 300,000; cell reporter, cycloheximide protein synthesis inhibition counterscreen; max response, %; in the data active = max response mostly above about 13%, no sharp cut-off; inactive = mostly below about 14%; note: read at 38.3 µM for the half of the compounds with a filed dose; 0% is about no effect
Pf growth 96h: Primary qHTS for delayed death inhibitors of the malarial parasite plastid, 96 hour incubation; P. falciparum luciferase reporter growth, 96 h; Potency, µM (doses to about 28.7 µM), for the others: at the top dose activity change, negative = inhibition, hits mostly inhibitors; hit rate 6.9% among 320,000; AID 504834, 2011; note: potency is the fitted concentration of half-maximal effect; % is set by controls: 0 for no effect and ±100 for the full control effect
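96 h incubation, 37 C, 5% CO2, of luciferase-reporter P. falciparum-infected RBCs (2% hematocrit, 0.05% parasitemia final) with test compounds; endpoint luminescence.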
Numbers without * were called inactive; ? = inconclusive; / = no result shown; [ ] = remark or other dose. Sampled rows, rich in hits. Any-hit rate of the full collection: about 21%. Unless noted, calls come from the whole dose curve; as a rule, active = well fitted curve in the direction sought with a large enough effect; inconclusive = small, poorly fitted or top-dose-only effect, or another doubt; inactive = no such curve, though single readings can be large; an effect the other way counts as inactive or inconclusive.

SMILES	Pf growth 48h	Shiga toxin inh	Giardia FBPA inh	NS1 inh	CHX counter	Pf growth 96h
COc1ccc(-c2nc(CS(=O)CC(=O)NCCN3CCCCC3C)c(C)o2)cc1OC (stereo unspecified)	-4.8%	-6.6	/	6.1%	-2.1	?
COc1cccc(N(C(=O)c2sc(C)nc2C)C(C(=O)NCC2CCCO2)c2ccccc2)c1 (stereo unspecified)	-16.2%	11.2	11.0%	-13.1%	-8.1	-1.0%
c1ccc(Oc2ccc(-c3ccn[nH]3)cc2)cc1	187.2%	69.0*	-4.7%	-58.6%	36.6*	127.7%
NNC(=O)C(Cc1cnc[nH]1)NC(=O)OCc1ccccc1 (stereo unspecified)	5.0%	2.5	2.6%	2.8%	-4.3	19.0%
Cc1nc(C/C(=N\N)c2ccc(O)cc2O)cs1	?	63.9	-10.2%	4.2%	24.5*	-12.0%
COc1ccc(-c2c(O)c3cc(O)cc(O)c3oc2=O)cc1	/	71.2*	1.6%	/	43.9*	/
Cn1c2cc(C=O)sc2c2cnn(Cc3ccccc3F)c(=O)c21	/	-7.0	/	/	-6.0	/
CC(C)c1nnc(NC(=O)CCS(=O)(=O)c2ccccc2)s1	0.0%	43.6*	-11.4%	-2.5%	9.0	18.1%
Cc1cc2cc3c(cc2nc1SCC(=O)N1CCCC1)OCCO3	-7.3%	-3.3	19.8%	-4.2%	-3.5	?
N#C/C(=C\c1cccs1)C(=O)Nc1ccccn1	18.2%	40.5	0.9%	-1.6%	36.1*	3.1%
O=P(c1ccccc1)(c1ccccc1)C(O)c1ccc(Br)cc1 (stereo unspecified)	?	/	8.1%	3.3%	4.9	?
CN1CCN(c2ccc(C(CC(N)=O)NC(=O)Cc3cccc4ccccc34)cc2[N+](=O)[O-])CC1 (stereo unspecified)	32.9%	5.0	-0.8%	8.2%	-0.9	22.1%
CC1C(=O)OC(c2ccc(Br)cc2)C(C)(C)C1=O (stereo unspecified)	16.3%	-6.0	17.0%	-1.0%	1.1	2.0%
CS(=O)(=O)c1ccc2nc(NC(=O)c3ccccc3)sc2c1	183.8%	38.6*	-16.3%	2.1%	28.4*	4.0%
Cc1noc(C)c1C(=O)Nc1ccc2ccccc2c1	18.4%	33.8	/	-8.7%	21.0*	?
COc1ccc(-c2ccc3ccccc3n2)cc1	124.7%	70.5*	-5.2%	-6.3%	40.7*	309.6%
Cc1cc(C)c(C(=O)COC(=O)c2ccc([N+](=O)[O-])o2)cc1C	5.0%	-1.7	?	/	9.5	10.2%
O=C(NNC(=O)c1cc(Br)c(Br)s1)c1ccncc1	10.5%	/	/	/	/	48.6%
CN(C)c1ccc(CNc2ccc3c(c2)ncn3C)cc1	/	17.9	-16.6%	0.1%	19.6*	53.2%
C=COC(=O)/C=C/C	/	-10.2	0.4%	/	-3.8	/
COCCNC(=O)c1cc2cc3ccc(OC)cc3nc2o1	7.4%[0.00184 µM]	49.5	1.6%	-3.3%	41.7*	16.0%
CCc1cc(=O)oc2c(C)c(OCC(=O)N3CCCc4ccccc43)ccc12	11.7µM*	-15.9	11.1%	-32.0%	-2.9	/
O=C(NC1CCCN(C2Cc3ccccc3C2)C1)c1ccc(F)cc1Cl (stereo unspecified)	-4.5%	-5.3	1.6%	10.6%	-2.9	-3.4%
COc1cc(NC(=O)c2ccccn2)cc(OC)c1OC	16.8%	-3.7	-6.9%	/	10.6	2.5%
Cc1nc2ccccc2c(=O)n1/N=C/c1ccccc1O	28.5%	87.5*	15.3%	-10.1%	37.0*	17.2%
SMILES	Pf growth 48h	Shiga toxin inh	Giardia FBPA inh	NS1 inh	CHX counter	Pf growth 96h
CCCC1(C(=O)OC)NC(c2ccc(OC)c(OC)c2)C2C(=O)N(c3cccc(C(C)=O)c3)C(=O)C21 (stereo unspecified)	?	-3.7	1.9%	9.1%	0.8	-34.2%
CN(C(=O)c1ccc(COc2ccccc2Br)o1)c1ccccc1	-26.6%	27.0*	5.1%	/	15.3*	-20.2%
NN(CC(=O)O)CC(=O)O	/	/	/	1.1%	/	/
CCOc1ccccc1/C=N/n1c(C)nc2ccccc2c1=O	-5.9%	-9.1	2.4%	-2.2%	-8.0	-1.3%
Cc1[nH]c2ccccc2c1Cc1n[nH]c(=S)n1C	14.8%	-2.4	-10.9%	13.1%	-1.2	5.22µM*
O=[N+]([O-])c1ccc(Sc2cccc3cccnc23)cc1	/	64.7*	?	-5.9%	25.6*	0.4%
O=C(CCCc1ccccc1)Nc1ccccc1C(F)(F)F	31.4%	/	3.2%	-18.3%	12.5*	?
O=C(O)c1cccc(NC(=O)c2ccccc2)c1	/	/	/	16.4%	/	/
COC(=O)c1cc(-c2ccccc2)n[nH]1	15.0%	22.4	1.5%	-1.1%	10.5	-2.3%[5.75 µM]
